Bioassay records (PubChem BioAssay)
Most compounds without a hit are left out; they make up all but 3.6% or so of the library.
mHTT-CaM PPI inh: mutant huntingtin-calmodulin interaction inhibitors – biochemical, AlphaScreen, primary screen; P42858; AlphaScreen His-mHTT/GST-CaM binding, luminescence; inhibition, % at 15 µM; 3.6% of 190,000 active; AID 1671202, 2021;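 note: 0% = both proteins with DMSO and 100% = one protein alone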
Pf apPOL block: Pf-apPOL inhibitors, biochemical, fluorescence; Plasmodium falciparum apicoplast DNA polymerase (apPOL); Recombinant Pf-apPOL, molecular beacon fluorescence, 1.5 h; inhibition, % at 10 µM; 0.25% of 210,000 active
* hit, by the source's call; i = inactive; . = no result shown. Cut-off read from the data, not from the text of the source: active = inhibition above about 50%; inactive = the rest.

SMILES	mHTT-CaM PPI inh	Pf apPOL block
COc1cc(SC)ccc1C(=O)n1nnc2ccccc21	91*	-8
O=C(Nc1cc(Cl)cc(Cl)c1)N1CCCN(Cc2ccccc2)CC1	.	-11
Nc1cc(-c2ccccc2)nn(CC(=O)NCc2cccs2)c1=O	-17	-10
Cc1ccc(CNc2oc(-c3ccccc3)nc2C#N)cc1	6	-5
O=C(c1ccccc1)N1CCC(CCNS(=O)(=O)c2ccccc2)CC1	50*	1
O=[N+]([O-])c1ccc(C2Nc3ccccc3-c3nc4ccccc4n32)cc1 (configuration not stated)	54*	-3
CCCCCN(C(=O)NC(=O)Nc1cccc(C(F)(F)F)c1)S(C)(=O)=O	-12	7
CCOc1cccc(N2C(=O)NC(=O)/C(=C\c3ccc(Oc4ccc([N+](=O)[O-])cn4)cc3)C2=O)c1	50*	-7
CCn1c(SCC(=O)NCC2CCCO2)nnc1-c1c(C)nc2sccn12 (configuration not stated)	1	-7
Cc1[nH]c(C(=O)N2CCC(CC(=O)NCCc3c[nH]c4ccccc34)CC2)c(C)c1C	90*	-3
COC1CCCc2oc(-c3ccsc3)c(C#CCO)c21 (configuration not stated)	52*	8
COc1cccc(NC(=O)Cn2c(=O)n(-c3ccc(F)cc3)c(=O)c3sccc32)c1	5	-1
Brc1cccc(CN2CCc3nc(N4CCCC4)ncc3C2)c1	100*	7
Cc1ccc(C)c(Cc2c(C)nc3c(C(=O)NC4CCCCC4)cnn3c2C)c1	-1	1
CN1C(=O)c2ccc(NC(=O)COc3ccc(C(C)(C)C)cc3)cc2C1=O	3	-1
Cc1ccc2[nH]cc(CCN3CC(C(=O)Nc4nncs4)CC3=O)c2c1 (configuration not stated)	-6	5
CCC(=O)NCCc1csc(C2CCCN(C(=O)c3ccc(C#N)cc3)C2)n1 (configuration not stated)	2	0
O=C(Nc1ccc2nn(-c3ccccc3)nc2c1)c1ccc(Cl)c([N+](=O)[O-])c1	6	6
Cc1ccc(F)cc1S(=O)(=O)NCCC1CCN(C(=O)c2ccc(F)cc2)CC1	34	-2
Cc1ccc(Cl)cc1N1CCN(C(=O)Cc2c(C(=O)O)[nH]c3ccc(Cl)cc23)CC1	98*	0
COc1cc(NC(=O)N2CCn3cccc3C2Cc2ccccc2)cc(OC)c1 (configuration not stated)	27	-6
COCCn1cc2c3c(cccc31)CN(C(=O)c1ccc(Br)o1)CC2	76*	-7
Cc1cccc(Nc2ccc(NCCNC(=O)c3ccccc3C(F)(F)F)nn2)n1	1	-8
Cc1ccc(NC(=O)N2CC3CCCN3c3ccccc32)c(Cl)c1 (configuration not stated)	76*	-1
FC(F)(F)c1cc(NC(=S)NCCCN2CCOCC2)cc(C(F)(F)F)c1	.	-5
SMILES	mHTT-CaM PPI inh	Pf apPOL block
Cc1ccc(S(=O)(=O)NC2CCCCC2)cc1[N+](=O)[O-]	0	-2
CCN(CC)c1ccc(C=Nc2ccc(-c3cn4ccccc4n3)cc2)c(O)c1	4	22
CCC(C)Nc1ncnc2c1cnn2-c1ccc(C)cc1C (configuration not stated)	7	-4
COc1cccc(CCC(=O)N2CCCC(c3noc(-c4ccccc4OC)n3)C2)c1 (configuration not stated)	18	-1
OC(COCc1ccccc1)Cn1cnc2ccccc21 (configuration not stated)	-9	3
Cc1ccccc1Cn1cc(SCC(=O)NCc2ccco2)c2ccccc21	86*	-1
CN(C(=O)c1cc(N2C(=O)CCS2(=O)=O)ccc1Cl)C1CCS(=O)(=O)C1 (configuration not stated)	-15	2
Cc1cc(Sc2ncnc(N)c2[N+](=O)[O-])nc(C)n1	-2	-1
CCN(CC)c1ccc(Nc2nc(-c3c(C)nc4sccn34)cs2)cc1	93*	0
O=C(O)CCCCCCCCCCN1C(=O)CCC1=O	0	2
Cc1cccc(COC[C@H](Cc2ccccc2)N2CCN(C(=O)c3ccc(Cl)c(Cl)c3)CCC2=O)c1	100*	0
CC1(C)CC(=O)C2=C(C1)N(c1ccc(F)cc1)C(N)=C(C#N)C2c1cc(Br)cs1 (configuration not stated)	81*	-4
O=C(Cc1cccc(F)c1)N1CCC2(C1)C(=O)Nc1ccccc12 (configuration not stated)	7	-2
COc1ccc(Cl)cc1NC(=O)CSC1=C(C#N)C(c2ccco2)C(C(N)=O)=C(C)N1 (configuration not stated)	54*	-8
O=C(O)c1ccc(-c2nc3ccc(-c4ccc5nc(-c6ccc(C(=O)O)cc6)[nH]c5c4)cc3[nH]2)cc1	.	86*
CCCc1nn2c(N)c(C=C3C=CC(=O)C(OC)=C3)c(=O)nc2s1	12	1
COc1ccc(-n2nc(C(=O)NCC(=O)N(C)Cc3ccccc3)c3ccccc3c2=O)cc1	66*	0
Cn1cc(C(c2ccc(Br)o2)c2cn(C)c3ccccc23)c2ccccc21	43	-6
O=C(CSc1ccc(F)cc1)N1CCOC(c2ccc(C(F)(F)F)cc2)C1 (configuration not stated)	-19	-8
N#Cc1c(-c2ccccc2)cc(-c2ccco2)c(C#N)c1N	55*	9
CCN1CCC2(CC1)N=C(c1ccc(C)c(C)c1)CC(c1cc(Cl)ccc1O)N2 (configuration not stated)	15	-4
CCc1cccc(C)c1-n1nnnc1C(C)(C)Nc1ccccc1	-1	-3
O=C(O)c1ccccc1N=Cc1nc(-c2ccccc2F)oc1O	9	96*
Cc1ccc(NC(=O)N2CCN(CC(=O)N3CCN(c4ccccc4)CC3)C(=O)C2)cc1	14	1
Cc1ccc(-n2cnc3cc(C(=O)NCc4ccco4)ccc32)cc1Cl	79*	32
SMILES	mHTT-CaM PPI inh	Pf apPOL block
COc1cc([N+](=O)[O-])cc2c1OC1(C=C2)N(C)c2ccc([N+](=O)[O-])cc2C1(C)C (configuration not stated)	13	1
CNC(=O)c1cc(Nc2nnc(-c3ccc(OC)cc3)c3ccccc23)ccc1OC	50	-30
Cn1c(N2CCC(C(=O)Nc3ccc(Cl)cc3)CC2)cc(=O)n(C)c1=O	38	-2
Cc1ccnc(NC(=O)C2c3ccccc3C(=O)N3CCc4ccccc4C23)c1 (configuration not stated)	31	-2
O=[N+]([O-])c1ccc(-c2nc(NCc3ccco3)c3ccccc3n2)cc1	16	-3
COc1ccc(NC(=O)CN2CCC3(CC2)N=C(c2ccc(F)cc2)C(=O)N3)cc1OC	17	-2
COc1cc(O)c(C(CC(=O)N2CCN(c3ccccc3)CC2)c2ccc3c(c2)OCO3)c(OC)c1 (configuration not stated)	62*	0
COc1cccc(NC(=O)N2CCCC2c2nc(-c3cccc(Cl)c3)no2)c1 (configuration not stated)	10	-1
O=C(C1CC1)N1CCCC1c1ccccc1Cl (configuration not stated)	-1	-4
O=C1Cc2ccccc2C1=C1Cc2ccccc2C1	.	12
O=C(C1CCN(c2ccncc2)CC1)N1CCN(c2cccc(C(F)(F)F)c2)CC1	7	1
CCOc1ccc(N=c2scc(-c3ccc(C)cc3)n2C)cc1	8	-2
O=C(CCC1CCCN(C(=O)Nc2cccc(F)c2)C1)NCc1cccc(Cl)c1 (configuration not stated)	5	-8
